Results as given in PubChem BioAssay (EPA / NIEHS).
Results filed as inconclusive are left out. Active and inactive are the calls of the source. The calls were made as follows, unless noted: active = hit-call score of the fitted dose curve at least 0.9, where 1 is the maximum; inactive = score below 0.9.

Columns and labels:
[1] = CCTE_Simmons_MITO_basal_resp_rate: CCTE's HepG2 Seahorse XF Respirometric Screening Assay at Basal Respiratory State, Simmons Lab (AID 2284001); settings: actives raise or lower the signal
Outline: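 Readout is oxygen consumption rate after test compound injection, measured by Seahorse XF in HepG2 cells. Seven concentrations from 125 nM up to 100 uM final are tested, and activity in either direction is fitted against DMSO.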

[2] = CCTE_Simmons_MITO_inhib_resp_rate: CCTE's HepG2 Seahorse XF Respirometric Screening Assay at Inhibited Respiratory State [full ETC block], Simmons Lab (AID 2284006); settings: actives raise or lower the signal
Outline: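 Test chemicals at seven final concentrations (125 nM–100 uM) in three biological replicates, with DMSO as vehicle. HepG2 oxygen consumption was then tracked on a Seahorse XF96 for 72 min through FCCP and rotenone/antimycin A phases, with the inhibited-phase rate as the endpoint.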

[3] = CCTE_Simmons_MITO_viability: CellTiter-Glo Viability Assessment for CCTE's HepG2 Seahorse XF Respirometric Screening Assay [post-hoc], Simmons Lab (AID 2284007; active = hit-call score of the fitted dose curve at least 0.9, where 1 is the maximum;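 as to AC50: cells exposed to chemical for 90 min before the ATP read; actives lower ATP signal relative to DMSO baseline meaning reduced viability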)
Outline: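 Post-hoc viability check on the HepG2 respirometry plates: luciferase-based ATP signal measured once, after 90 min compound exposure spanning 125 nM–100 uM final. Activity was referenced to DMSO as baseline.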

[4] = CCTE_Harrill_HTTr_Viability_MCF7: CCTE's 6-hour Cell Viability Assessment for the High-Throughput Transcriptomics (HTTr) Platform, in MCF-7 cells cultured in DMEM + 10% fetal bovine serum, Harrill Lab (AID 2284010)
Outline: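 Eight-point concentration series, six-hour exposure. Propidium iodide exclusion imaged to assess membrane integrity as a cytotoxicity readout; bidirectional fitting was done with DMSO as negative control and activity baseline.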

[5] = CCTE_Harrill_HTTr_Apoptosis_MCF7: CCTE's 6-hour Apoptosis Assessment for the High-Throughput Transcriptomics (HTTr) Platform, in MCF-7 cells cultured in DMEM + 10% fetal bovine serum, Harrill Lab (AID 2284011)
Outline: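 Cells are dosed with test chemicals at eight concentrations and imaged 6 hours later for caspase-3/7 activity using a green fluorogenic detection reagent. Activity is fitted in both directions against DMSO controls.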

[6] = biological target: Nucleoli Translocation, AR (gene 367) (UniProt P10275); assay: UPITT_HCI_U2OS_AR_TIF2_Nucleoli_Agonist: University of Pittsburgh U2OS Androgen Receptor-Transcriptional Intermediary Factor 2 (AR-TIF2) Agonism High Content Imaging Assay for Nucleoli Translocation (AID 2283998; active = hit-call score of the fitted dose curve at least 0.9, where 1 is the maximum)
Chain of Nucleoli Translocation, AR (gene 367) (P10275 whole entry, looked up): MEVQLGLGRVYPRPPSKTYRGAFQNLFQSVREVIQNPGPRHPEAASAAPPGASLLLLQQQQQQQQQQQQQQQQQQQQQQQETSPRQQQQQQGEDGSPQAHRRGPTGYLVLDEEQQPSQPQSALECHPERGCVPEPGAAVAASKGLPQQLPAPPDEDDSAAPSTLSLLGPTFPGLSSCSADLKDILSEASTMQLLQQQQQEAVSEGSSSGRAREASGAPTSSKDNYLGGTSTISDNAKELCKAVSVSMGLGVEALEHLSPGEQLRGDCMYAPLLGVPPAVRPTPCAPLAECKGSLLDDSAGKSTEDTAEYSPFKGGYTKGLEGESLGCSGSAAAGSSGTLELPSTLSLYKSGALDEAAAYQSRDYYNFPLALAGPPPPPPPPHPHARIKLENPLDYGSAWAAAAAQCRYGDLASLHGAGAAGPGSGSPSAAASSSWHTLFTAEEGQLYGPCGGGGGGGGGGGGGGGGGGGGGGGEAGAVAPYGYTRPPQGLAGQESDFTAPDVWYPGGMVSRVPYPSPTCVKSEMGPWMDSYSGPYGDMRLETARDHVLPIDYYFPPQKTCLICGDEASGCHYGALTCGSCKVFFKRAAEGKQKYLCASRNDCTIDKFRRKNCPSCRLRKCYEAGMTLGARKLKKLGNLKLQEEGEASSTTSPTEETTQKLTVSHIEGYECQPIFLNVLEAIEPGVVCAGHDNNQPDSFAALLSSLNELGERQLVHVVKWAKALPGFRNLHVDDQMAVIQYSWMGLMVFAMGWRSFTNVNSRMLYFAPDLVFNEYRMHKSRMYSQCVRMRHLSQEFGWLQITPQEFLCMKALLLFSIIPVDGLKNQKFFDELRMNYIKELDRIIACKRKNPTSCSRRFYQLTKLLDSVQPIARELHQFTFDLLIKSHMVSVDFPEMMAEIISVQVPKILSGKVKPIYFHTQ
Outline: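 Red-tagged human androgen receptor co-expressed with GFP-tagged TIF2 serves as the binding reporter. Primary testing used 20 uM final (0.2% DMSO); follow-up dose response covered 0.195 to 50 uM final (0.5% DMSO).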

[7] = biological target: Ratio of Nucleoli Translocation and Cytoplasm, AR (gene 367) (UniProt P10275); assay: UPITT_HCI_U2OS_AR_TIF2_Nucleoli_Cytoplasm_Ratio_Agonist: University of Pittsburgh U2OS Androgen Receptor-Transcriptional Intermediary Factor 2 (AR-TIF2) Agonism High Content Imaging Assay for Ratio of Nucleoli Translocation and Cytoplasm (AID 2284000; active = hit-call score of the fitted dose curve at least 0.9, where 1 is the maximum;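 also: hits raise the red nucleolar to cytoplasm ratio above vehicle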)
Chain of Ratio of Nucleoli Translocation and Cytoplasm, AR (gene 367) (P10275 whole entry, looked up): as above
Outline: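 Primary screen at 20 uM final (0.2% DMSO), then triplicate confirmation and dose-response from 0.195 to 50 uM final (0.5% DMSO). Cells: U2OS with AR-RFP and TIF2-GFP. Endpoint is the nucleoli/cytoplasm red-fluorescence ratio, gain-of-signal vs DMSO.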

[8] = biological target: Nucleoli Translocation, AR (gene 367) (UniProt P10275); assay: UPITT_HCI_U2OS_AR_TIF2_Nucleoli_Antagonist: University of Pittsburgh U2OS Androgen Receptor-Transcriptional Intermediary Factor 2 (AR-TIF2) Antagonism High Content Imaging Assay for Nucleoli Translocation (AID 2283997; active = hit-call score of the fitted dose curve at least 0.9, where 1 is the maximum)
Outline: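 An antagonist-mode imaging screen: engineered U2OS (AR-RFP, TIF2-GFP) exposed to 20 uM compound, 0.2% DMSO. Activity reflects nucleolar red fluorescence change relative to DHT baseline.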

[9] = biological target: Ratio of Nucleoli Translocation and Cytoplasm, AR (gene 367) (UniProt P10275); assay: UPITT_HCI_U2OS_AR_TIF2_Nucleoli_Cytoplasm_Ratio_Antagonist: University of Pittsburgh U2OS Androgen Receptor-Transcriptional Intermediary Factor 2 (AR-TIF2) Antagonism High Content Imaging Assay for Ratio of Nucleoli Translocation and Cytoplasm (AID 2283999; active = hit-call score of the fitted dose curve at least 0.9, where 1 is the maximum;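 also: antagonists lower the DHT-driven ratio of nucleolar to cytoplasmic red signal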)
Outline: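 This antagonist-mode endpoint tracks AR-RFP localisation, the nucleolus-to-cytoplasm intensity ratio, in TIF2-GFP-coexpressing U2OS cells. DMSO stays at or below 0.5%; testing spans 20 uM single-dose and 0.195–50 uM series, with DHT setting the activity baseline.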

[10] = CCTE_Harrill_HTTr_Apoptosis_DMEM_24hr: (Pilot) CCTE's 24-hour Apoptosis Assessment for the High-Throughput Transcriptomics (HTTr) Platform, in MCF-7 cells cultured in DMEM + 10% fetal bovine serum, Harrill Lab (AID 2283983)
Outline: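 Caspase-3/7 activity read by high-content imaging (CellEvent Green reagent) 24 h after dosing. MCF-7 cells grown in DMEM with 10% FBS received an eight-point concentration series; fits were bidirectional versus DMSO.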

[11] = CCTE_Harrill_HTTr_Apoptosis_PRF_DMEM_6hr: (Pilot) CCTE's 6-hour Apoptosis Assessment for the High-Throughput Transcriptomics (HTTr) Platform, in MCF-7 cells cultured phenol red-free DMEM + 10% charcoal-stripped fetal bovine serum, Harrill Lab (AID 2283984)
Outline: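 Caspase-3/7 activity (CellEvent Green) read by high-content imaging 6 h after dosing, eight concentrations. Cells: MCF-7, phenol red-free DMEM with 10% charcoal-stripped serum. Curves fit both directions against DMSO.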

[12] = CCTE_Harrill_HTTr_Apoptosis_PRF_DMEM_24hr: (Pilot) CCTE's 24-hour Apoptosis Assessment for the High-Throughput Transcriptomics (HTTr) Platform, in MCF-7 cells cultured in phenol red-free DMEM + 10% charcoal-stripped fetal bovine serum, Harrill Lab (AID 2283986)
Outline: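 Eight concentrations tested for 24 h on MCF-7 grown in charcoal-stripped serum, phenol red-free DMEM. High content imaging of CellEvent Caspase 3/7 Green signal gives apoptosis read-out, fitted both ways relative to DMSO.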

DIO1 (gene 1733) = assay: CCTE_GLTED_hDIO1: CCTE's human Deiodinase 1 (DIO1) Inhibition Assay, Great Lakes Toxicology and Ecology Division (GLTED) Lab (AID 2283987; active = hit-call score of the fitted dose curve at least 0.9, where 1 is the maximum;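 also: isolated human DIO1 enzyme in a cell-free setup rather than cells; enzyme activity read as free iodide liberated from substrate via Sandell-Kolthoff colorimetry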)
Outline: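 Cell-free hDIO1 assay, triplicate plates. Absorbance of the Sandell-Kolthoff reaction reports enzyme-liberated iodide; iodinated chemicals or nitrite, iron and thiocyanate may interfere.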

[13] = CCTE_Shafer_MEA_acute_spike_number: CCTE's Neural Acute Assay for Total Number of Spikes, Shafer Lab (AID 2284008)
Outline: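 Cortical neurons from rat, matured to DIV 13 or 15 on microelectrode arrays, are recorded at 37 C before and during 40-min exposure to 0.03-40 uM compound. Wells need >/= 10 active electrodes.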

[14] = CCTE_Shafer_MEA_acute_firing_rate_mean: CCTE's Neural Acute Assay for Mean Firing Rate, Shafer Lab (AID 2284009);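 also: analyzed for loss of signal so actives lower firing rate relative to DMSO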
Outline: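 Spontaneous spiking of primary rat cortical networks, DIV 13/15, 37 C. Compound 0.03-40 uM, n ≥3 wells; 40 min baseline vs 40 min treated. Endpoint fitted in loss-of-signal direction against DMSO.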

[15] = CCTE_Shafer_MEA_acute_burst_duration_mean: CCTE's Neural Acute Assay for Mean Burst Duration, Shafer Lab (AID 2284014);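 also: hits are decreases in mean burst duration relative to DMSO controls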
Outline: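 Acute exposure of mature rat cortical networks (DIV 13 or 15) grown on microelectrode arrays to 0.03-40 uM compound. Mean burst duration compared with the 40-min pre-dose baseline over a 40-min post-dose recording at 37 C.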

[16] = CCTE_Shafer_MEA_acute_per_burst_spike_number_mean: CCTE's Neural Acute Assay for Average Number of Spikes Per Burst, Shafer Lab (AID 2284015);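 also: hits are decreases in mean spikes per burst versus baseline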
Outline: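 Percent change in mean spikes per single-electrode burst is compared between a 40 min baseline and a 40 min recording with compound (0.03-40 uM). Cultures were rat cortical neurons on MEA plates at DIV 13 or 15, recorded at 37 C, with DMSO as the negative control.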

[17] = CCTE_Shafer_MEA_acute_interburst_interval_mean: CCTE's Neural Acute Assay for Mean Interburst Interval, Shafer Lab (AID 2284016);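 also: percent change of mean interburst interval versus each well's own pre-dose baseline; curves fitted for decrease in interburst interval relative to DMSO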
Outline: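 Percent change in mean single-electrode interburst interval was calculated per well from 40 min recordings before and after compound (0.03-40 uM). Recordings were made at 37 C on rat cortical cultures at DIV 13 or 15, with spikes detected at 8x rms threshold.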

[18] = CCTE_Shafer_MEA_acute_burst_percentage_mean: CCTE's Neural Acute Assay for Percentage of Spikes in a Burst, Shafer Lab (AID 2284017);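 as to AC50: curve fitted for loss of signal so potency reflects decreased burst percentage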
Outline: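 Well-level mean burst percentage from a 40-min recording after compound (0.03-40 uM) expressed as percent change from a 40-min baseline at 37C. Cultures: primary rat cortical neurons on MEA, dosed on DIV 13 or 15; fitted downward relative to DMSO.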

[19] = CCTE_Harrill_HTTr_CellCount_MCF7: CCTE's Cell Proliferation Assessment for the High-Throughput Transcriptomics (HTTr) Platform, Harrill Lab (AID 2284012; active = hit-call score of the fitted dose curve at least 0.9, where 1 is the maximum;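 also: count of Hoechst-stained nuclei per well by high-content imaging in MCF-7 cells; cells exposed to compound for six hours; intended direction is loss of nuclei count meaning fewer cells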)
Outline: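 For this full-screen endpoint, MCF-7 cultures received eight compound dilutions for six hours. Well nuclei counts from Hoechst imaging were analyzed relative to DMSO.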

Measured: AC50

Nc1cccc(N)c1
active: [2] 28.7 µM
inactive: [1] | [3] | [4] | [5]

CC(C)CC(C)(O)C#CC(C)(O)CC(C)C (configuration not stated)
inactive: [2] | [3] | [4] | [5]
active: [1] 50 µM

C1N2CN3CN1CN(C2)C3
inactive: [6] | [7] | [4] | [5]

Cc1ccc(N)cc1O
active: [8] 37 µM | [1] 50 µM | [2] 39.1 µM
inactive: [6] | [9] | [7] | [3]

Oc1ccc2c(c1)-c1ccccc1C2
inactive: [7] | [4] | [5]
active: [8] 12 µM | [6] 76.6 µM | [9] 7.43 µM

CNS(=O)(=O)c1cc(C(=O)N2CCC(CCN3C4CCC3CC(n3c(C)nc5ccccc53)C4)(c3cccc(F)c3)CC2)c(Cl)cc1F (configuration not stated)
inactive: [8] | [9]

CCC(C)(C)C(=O)O[C@H]1C[C@@H](C)C=C2C=C[C@H](C)[C@H](CC[C@@H]3C[C@@H](O)CC(=O)O3)[C@H]21
active: DIO1 (gene 1733) 49 µM
inactive: [10] | [11] | [12] | [13] | [14] | [15] | [16] | [17] | [18]

CCOC(=O)c1ccc(C2CCC(NC[C@H](O)COc3ccc(O)c(NS(C)(=O)=O)c3)CC2)cc1 (some centres not stated)
active: DIO1 (gene 1733) 95 µM | [18] 30.2 µM
inactive: [1] | [2] | [13] | [14] | [4] | [5] | [19] | [15] | [16] | [17]

O=C(OC[C@H]1O[C@@H](OC(=O)c2cc(O)c(O)c(OC(=O)c3cc(O)c(O)c(O)c3)c2)[C@H](OC(=O)c2cc(O)c(O)c(OC(=O)c3cc(O)c(O)c(O)c3)c2)[C@@H](OC(=O)c2cc(O)c(O)c(OC(=O)c3cc(O)c(O)c(O)c3)c2)[C@@H]1OC(=O)c1cc(O)c(O)c(OC(=O)c2cc(O)c(O)c(O)c2)c1)c1cc(O)c(O)c(OC(=O)c2cc(O)c(O)c(O)c2)c1
active: DIO1 (gene 1733) 17.7 µM

Nc1nc2ncc(CNc3ccc(C(=O)N[C@@H](CCC(=O)O)C(=O)O)cc3)nc2c(=O)[nH]1
inactive: [8] | [7] | [4] | [5] | [19]

O=C(CCCCCCCCc1cccnc1)N1CCC(C=C(c2ccccc2)c2ccccc2)CC1
inactive: [8] | [9] | [1] | [2] | [4] | [5]

O=C(O)c1cccc(N(Cc2cccnc2)c2ccc(OC(F)F)c(OC(F)F)c2)c1
active: [8] 22.1 µM | [1] 1.03 µM | [3] 10.7 µM
inactive: [6] | [9] | [7] | [2] | [4] | [5] | [19]

Fc1ccccc1[C@@H](F)COC1CCC(Nc2ncnc3[nH]ncc23)CC1 (some centres not stated)
active: [8] 18.3 µM | [1] 14.1 µM
inactive: [6] | [9] | [2] | [3] | [4] | [5] | [19]

CC1(C)C(=O)N(Br)C(=O)N1Br
inactive: [8] | [6] | [9] | [7] | [4] | [5] | [19]

CC(C)c1cccc(C(C)C)c1N1C(=O)c2ccc(O)cc2C1=O
inactive: [2] | [3] | [4] | [5] | [19]
active: [1] 20 µM

CN(C)c1ccc(N=NS(=O)(=O)O)cc1
inactive: [8] | [9] | [7] | [4] | [5] | [19]

Cn1c(=O)cc(Oc2ccc(F)cc2F)c2cnc(NCC(C)(C)O)nc21
inactive: [1] | [2] | [3] | [4] | [5]

CC(C)=CCCC(C)CCO (configuration not stated)
inactive: [8] | [6] | [9] | [7] | [4] | [5] | [19]

CCCN(C1CCN(C(=O)C2CCNCC2)CC1)[C@@H]1CCc2ccc(OC)cc2C1
active: [18] 11.3 µM
not listed: [1] | [2] | [3] | [7] | [10] | [11] | [12] | DIO1 (gene 1733)
inactive: all other assays above

C=CCCCCCCCCC(=O)O
active: [1] 35.1 µM
inactive: [2] | [3]

CCOc1cccc(-n2cc(C(=O)N3CCN(c4cc(C(=O)O)c5ccccc5c4)CC3)nc2-c2ccc(C)cc2)c1
active: DIO1 (gene 1733) 151 µM | [8] 78.4 µM
inactive: [9] | [7] | [1] | [2] | [4] | [5] | [19]
